The list is not random: actives were taken first. Their share in the collection is about 19%.
S-ASM inh: blocks human secretory acid sphingomyelinase. P17405. placental ASM, HMU-PC fluorogenic substrate, 60 min. Potency, µM (highest dose often 57.5 µM), hits mostly inhibitors. 0.006% of 340,000 active
Target sequence (P17405 47-631 limits assumed): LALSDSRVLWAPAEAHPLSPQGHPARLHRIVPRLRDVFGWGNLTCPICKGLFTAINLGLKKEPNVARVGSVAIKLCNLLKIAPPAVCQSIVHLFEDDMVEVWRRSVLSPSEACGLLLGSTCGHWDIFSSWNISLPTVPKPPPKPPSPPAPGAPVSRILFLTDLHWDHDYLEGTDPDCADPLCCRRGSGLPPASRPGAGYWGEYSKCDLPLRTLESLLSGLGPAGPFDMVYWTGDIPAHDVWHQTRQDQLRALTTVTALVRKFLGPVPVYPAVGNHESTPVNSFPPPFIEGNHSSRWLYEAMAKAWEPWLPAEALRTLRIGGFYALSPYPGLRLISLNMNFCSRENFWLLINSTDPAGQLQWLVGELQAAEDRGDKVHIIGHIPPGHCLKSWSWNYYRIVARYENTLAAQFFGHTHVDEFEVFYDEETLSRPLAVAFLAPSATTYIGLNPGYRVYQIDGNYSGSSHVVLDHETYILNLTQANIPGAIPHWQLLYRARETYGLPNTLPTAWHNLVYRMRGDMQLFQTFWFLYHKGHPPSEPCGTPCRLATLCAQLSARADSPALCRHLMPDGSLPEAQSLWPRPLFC
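Steps: dispense placental human ASM, pin compound, wait 10 min at room temperature, add HMU-PC0 substrate at 9 uM final, incubate 60 min at 37 °C, add stop solution raising pH to 10, read fluorescence.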
IL1B secr inh: inflammasome signaling inhibition, IL-1 beta readout | THP-1 LPS/ATP IL-1B secretion, AlphaLISA, 16 h; active compounds read low | activity change, % at 57.5 µM | 4.7% of 360,000 active | AID 743279; in the data active = activity change below about -50%; inconclusive = mostly about -30% to -49%
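Secreted IL-1B measured by AlphaLISA bead assay after 16 h compound exposure of THP-1 cells; compounds (final up to 57.5 uM) added 1 h before LPS (250 ng/mL) and ATP (1.25 mM) stimulation; lower signal means less secretion.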
TDP1 cell noCPT: qHTS for Inhibitors of human tyrosyl-DNA phosphodiesterase 1 (TDP1): qHTS in cells in absence of CPT; DT40 Tdp1-/- hTDP1 cells, no CPT, ATP luminescence, 48 h; 15% of 420,000 active; Potency, µM (top dose mostly 46.2 µM), hits mostly inhibitors; AID 686978, 2013; also: nearly all actives have a fitted effect of over 55% in size
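A cellular qHTS used chicken DT40 cells lacking endogenous Tdp1 but carrying stably transfected human TDP1. Compounds were applied without camptothecin, and cell growth kinetics were judged by ATP-dependent luminescence after ≥48 hr.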
TGFb SMAD3 inh: inhibitors of TGF-b signaling; 1.2% of 410,000 active; Potency, µM (titrated, usually from 46.1 µM), hits mostly inhibitors; HepG2 CAGA-GFP TGF-b/SMAD3 reporter, GFP fluorescence, 18 h; TGF-beta stimulated, 500 pg/mL final; also: nearly all actives have a fitted effect of over 65% in size
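HEPG2 CAGA-GFP reporter cells (1000/well, DMEM with 1% FBS) received compounds, then recombinant TGF-beta at 500 pg/mL final for 18 hours at 37 degrees C. Per-cell GFP summed per well was normalised to unstimulated and stimulated DMSO controls before curve fitting.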
DT40 TDP1 CPT: growth inhibition of DT40 Tdp1-/-;hTDP1 cells with camptothecin (screen for TDP1 inhibitors) | AID 686979 | chicken DT40 Tdp1-/-;hTDP1 cells + 20 nM CPT, ATP luminescence, 48 h | 12% of 420,000 active | Potency, µM (highest dose often 46.2 µM), usual class: inhibitors; also: nearly all actives have a fitted effect of over 55% in size
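Chicken DT40 Tdp1-/- cells complemented with human TDP1, 400 cells/well, exposed to compounds plus 20 nM camptothecin for at least 48 h at 37 C; viability read as ATP content by CellTiter-Glo luminescence.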
HepG2 viability: counter-screen for TGF-b inhibitors: cytotoxicity in HepG2 cells | HepG2 CAGA-GFP viability, ATP luminescence, 18 h | Potency, µM (top dose mostly 46.1 µM), hits mostly cytotoxic | 0.76% of 410,000 active | AID 588856
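CellTiter-Glo luminescence gave cytotoxicity after 18 hours at 37 degrees C. The cells were HepG2 CAGA-GFP in 1% FBS DMEM, stimulated with 500 pg/mL TGF-beta after compound addition. %Activity was normalised to no-cell wells (complete cell-killing) and DMSO (no toxicity), and curves were fitted and classified.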
Hits are given with their value; – = inactive; ? = inconclusive; · = no result shown. Unless noted, calls follow the shape of the dose curve; as a rule, active = well fitted curve in the direction sought with a large enough effect; inconclusive = small, poorly fitted or top-dose-only effect, or another doubt; inactive = no such curve, though single readings can be large; an effect the other way counts as inactive or inconclusive.

SMILES	S-ASM inh	IL1B secr inh	TDP1 cell noCPT	TGFb SMAD3 inh	DT40 TDP1 CPT	HepG2 viability
CN(C(=O)c1ccc(NC(=O)Cc2ccc(NC(=O)C3CCCN(C(=O)C4CC4)C3)cc2)cc1)C1CCCC1 (stereo unspecified)	–	–	?	–	?	–
N#CC(C#N)=C1C(=O)N(CCN2CCOCC2)c2ccccc21	–	·	?	?	29µM	22µM
CCOC(=O)c1[nH]c(C)c(C(=O)Nc2ccc(C)cc2C)c1C	–	–	1.3µM	–	2.3µM	–
Cc1c(C)c(C)c(/C=C/c2ccnc3ccccc23)c(C)c1C	·	·	11µM	–	11µM	–
Cc1ccc(O)c(N)c1	–	–	23.1µM	–	?	–
COc1ccc(NS(=O)(=O)c2cc(OC)ccc2OC)cc1	–	–	?	–	–	–
Cc1ccccc1-n1c(/C=C/c2c(C)n(C)c3ccccc23)nc2ccccc2c1=O	·	·	8.2µM	–	6.5µM	–
COc1cc(/C=N/Nc2ccccn2)ccc1O	–	–	–	–	–	–
CCOc1ccc(OCC)c(NC(=O)CCc2nc3cccnc3n2-c2ccccc2)c1	·	·	?	–	21µM	–
CNS(=O)(=O)c1cccc(C(=O)OCC(=O)/C=C2/N(C)c3ccccc3C2(C)C)c1	–	–	18.4µM	–	20.6µM	–
COc1ccc(NC(=O)N2CCN(S(C)(=O)=O)CC2)c(OC)c1	–	–	–	–	–	–
CC(=O)NC1CCCC(NC(C)=O)C1 (stereo unspecified)	–	–	–	–	–	–
Cc1ccc(N(CC(=O)Nc2c(C)n(C)n(-c3ccccc3)c2=O)S(C)(=O)=O)cc1C	–	–	–	–	–	–
CC(=O)N1CCc2cc(Br)cc(S(=O)(=O)CCC(=O)N3CCN(c4cccc(C)c4C)CC3)c21	·	·	?	?	16.4µM	–
CN(C(=O)COC(=O)/C=C/c1ccc2ccccc2n1)C1CCS(=O)(=O)C1 (stereo unspecified)	–	-106	?	?	?	–
COc1ccccc1CNC(=O)CCCc1ccccc1	–	–	–	–	–	–
Cc1cccc(NC(=O)CCc2c(C)nn(-c3ccc(N4CCOCC4)nn3)c2C)c1	–	–	–	–	–	–
Cc1ccc(CS(=O)(=O)Cc2ccc(C(=O)NC3CCCCCC3)o2)cc1	–	–	?	–	?	–
CCOC(=O)c1cnc2c(ccc3ccccc32)c1Nc1ccccc1O	·	·	?	?	21µM	–
CC[C@]12c3[nH]c4ccccc4c3CCN1C(=O)C(CC(=O)NCc1cccc(C(F)(F)F)c1)C[C@@H]2C(=O)N1CCN(C(=O)c2ccco2)CC1 (stereo partly specified)	–	-51.7	?	–	18.4µM	–
Cc1cccc(C(=O)N[C@H](C(=O)Nc2nc(C)cs2)C(C)C)c1	–	–	7.3µM	–	8.2µM	–
Clc1ccccc1NN(Cc1ccncc1)c1ccccc1Cl	·	?	?	?	?	–
Cn1nc(C(F)(F)F)c(-c2cccc(C(F)(F)F)c2)c1NC(=O)Nc1ccc(F)cc1	–	–	15µM	–	16µM	–
O=C(c1ccc(Cn2c(=S)[nH]c3cc4c(cc3c2=O)OCO4)cc1)N1CCN(c2ccccc2)CC1	–	–	23µM	–	?	–
CCOc1cc(S(=O)(=O)NCC2CCCO2)ccc1F (stereo unspecified)	–	–	–	–	–	–
SMILES	S-ASM inh	IL1B secr inh	TDP1 cell noCPT	TGFb SMAD3 inh	DT40 TDP1 CPT	HepG2 viability
COCCn1c(-c2ccc(SC)cc2)nc2c1c(=O)[nH]c(=O)n2CC(C)C	–	–	–	–	–	–
Cc1ccc(NC(=O)C2(NC(=O)c3ccccn3)CCCCC2)cc1Br	–	–	?	–	20.6µM	–
CS(=O)(=O)Nc1ccc(N2CCN(c3ccc(C(F)(F)F)cn3)CC2)nc1	–	–	?	–	?	–
CCOCCCNC(=O)NC(C)c1c(-n2cccc2)sc2c1CCN(CC)C2 (stereo unspecified)	·	·	16µM	?	13µM	–
C(=C\c1ccnc2ccccc12)/c1ccc(-[n+]2cc[n+](-c3ccc(/C=C/c4ccnc5ccccc45)cc3)cc2)cc1	·	·	5µM	?	5.6µM	–
COc1cccc(Nc2nc3ccccc3nc2NS(=O)(=O)c2cccs2)c1	–	?	10µM	–	9.2µM	–
CCOc1ccc(-n2c(=O)c3c(C)c(C)sc3n(CC(=O)N(CC)Cc3ccccc3)c2=O)cc1	·	·	12µM	–	18µM	–
O=C(COC(=O)CN=C1NS(=O)(=O)c2ccccc21)Nc1ccccc1OC(F)F	–	–	–	–	–	–
O=C(COc1coc(CN2CCN(Cc3ccccc3)CC2)cc1=O)Nc1ccccc1	–	–	–	–	–	–
CCOC(=O)n1c(=O)n(Cc2ccccc2C)c2ccccc21	–	–	?	–	–	–
NC1=NC[C@H](c2ccccc2)N1CCCCC1CCCCC1	–	-83	7.3µM	?	5.2µM	–
CN(C)CC(=O)c1ccc(-c2ccccc2)cc1	–	–	–	–	–	–
COc1ccc(-c2cccc([C@H]3[C@@H]4C=CCC[C@@]4(C)C(=O)N3Cc3ccccc3)c2)cc1	–	–	16µM	?	23µM	–
Cc1cc(C)cc(OCC(=O)Nc2cnn(CCCC(=O)O)c2)c1	–	–	–	–	–	–
CC(C)Cc1ccc(C(=O)Nc2ccc(Cc3ccncc3)cc2)o1	–	-91.1	?	–	?	–
COc1ccc(NC(=O)Nc2cccs2)cc1OC	–	–	–	–	–	–
COc1ccc(S(=O)(=O)Nc2nc3ccccc3nc2Nc2cccc(C(=O)O)c2)cc1	–	–	–	–	–	–
O=C(CSc1nc(C2CC2)nc2ccccc12)Nc1ccccc1	–	-60.8	?	–	–	–
CCCC(=O)Nc1cc(C(=O)N(C)CC(OC)OC)ccc1S(=O)(=O)c1ccc(C)cc1	–	–	–	–	–	–
Cc1ccc(S(=O)(=O)NCC(=O)NCC(=O)OCC(=O)N2CC(=O)Nc3ccccc32)cc1C	–	–	?	–	?	–
COc1ccc(-n2sc3ccccc3c2=O)cc1	·	-106	2.9µM	20µM	3.7µM	13µM
COc1ccc(C(=O)Nc2nnc(S(=O)(=O)N3CCN(c4ccc(C)cc4)CC3)s2)cc1	·	·	–	–	–	–

Compound activity (PubChem)
